# Reference: PubChem BioAssay (EPA / NIEHS)
# Where “and” joins values, the source holds several entries; their conditions need not be identical. Equal entries are not always repeated. Inconclusive results are not listed. Some structures have more than one record in an assay (separate samples or runs), and their calls can disagree. Calls of active or inactive are those of the source. How the source made its calls, unless noted: active means hit-call score of the fitted dose curve at least 0.9, where 1 is the maximum; inactive means score below 0.9.
# Assays:
# [1] = read-out: Monocyte Chemoattractant Protein-1 (MCP1), CCL2 (gene 6347); assay: BSK_SAg_MCP1: BioMAP Diversity Plus: SAg Assay for Monocyte Chemoattractant Protein-1 (MCP1) Biomarker Activity (AID 2283090); settings: primary human HUVEC with PBMC; actives raise or lower the signal
# Summary of the method: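 Values derive from bidirectional fitting of ELISA-measured MCP1 against DMSO controls. Readings were taken 24 h after dosing human vascular endothelial cells co-cultured with peripheral blood mononuclear cells under superantigen stimulation.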
# [2] = read-out: E-selectin (Homo sapiens) (UniProt P16581); assay: BSK_SAg_Eselectin: BioMAP Diversity Plus: SAg Assay for Eselectin Biomarker Activity (AID 2283091); settings: primary human HUVEC with PBMC; actives raise or lower the signal
# Summary of the method: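 E-selectin ELISA readout at 24 h post-dosing in human umbilical vein endothelial cell/PBMC co-culture; gain or loss of signal fitted relative to DMSO baseline.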
# [3] = read-out: Monokine induced gamma interferon (MIG), CXCL9 (gene 4283); assay: BSK_SAg_MIG: BioMAP Diversity Plus: SAg Assay for Monokine induced gamma interferon (MIG) Biomarker Activity (AID 2283092); settings: primary human HUVEC with PBMC; actives raise or lower the signal
# Summary of the method: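 HUVEC plus human PBMC co-culture, chemicals dosed and MIG (CXCL9) quantified by ELISA at 24 h. Bidirectional curve fitting against DMSO as negative control and baseline, so both gain and loss of signal count as activity.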
# [4] = read-out: Interleukin-8 (IL8), CXCL8 (gene 3576); assay: BSK_SAg_IL8: BioMAP Diversity Plus: SAg Assay for Interleukin-8 (IL8) Biomarker Activity (AID 2283094); settings: primary human HUVEC with PBMC; actives raise or lower the signal
# Summary of the method: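 ELISA readout of IL-8 from a superantigen-activated endothelial/PBMC primary human co-culture, taken 24 h post-dosing and fitted in both directions against DMSO; parallel SRB total-protein staining flags overt cytotoxicity.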
# [5] = BSK_SAg_Proliferation: Cell Proliferation Assessment in the BioMAP Diversity Plus: SAg Assay (AID 2283095); settings: primary human HUVEC with PBMC;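 further: relative cell number as total protein by SRB absorbance in sub-confluent culture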
# Summary of the method: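 Relative cell number in the endothelial cell/PBMC co-culture was quantified at 96 h by SRB staining (0.1% SRB, 10% TCA fixation, read at 560 nm). Curves were fitted in both directions relative to DMSO baseline.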
# [6] = BSK_SAg_SRB: Viability Assessment in the BioMAP Diversity Plus: SAg Assay (AID 2283096); settings: primary human HUVEC with PBMC;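 further: cells read one day after compound addition; hits may be either gain or loss of signal compared with DMSO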
# Summary of the method: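 Compounds were added to a human vascular co-culture of umbilical vein endothelium and PBMC. After 24 h, parallel cultures were fixed with 10% TCA, stained with 0.1% sulforhodamine B and read at 560 nm. Gain or loss of signal was fitted relative to DMSO.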
# [7] = BSK_SAg_PBMCCytotoxicity: PBMC Cytotoxicity Assessment in the BioMAP Diversity Plus: SAg Assay (AID 2283093); settings: primary human HUVEC with PBMC;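 further: fitted both ways against DMSO so a hit may be loss or gain of signal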;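 on AC50: PBMC superantigen activated with SEB plus TSST-1 one hour after compound addition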
# Summary of the method: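 PBMC viability by Alamar Blue reduction, fluorescence read at 546/580 nm after 6 h dye exposure. Cells were dosed 1 h before SEB plus TSST-1 activation (20 ng/mL final each), then held 90 h; endothelial/PBMC human co-culture.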
# [8] = biological target: Cytochrome P450 3A4 (Homo sapiens) (UniProt P08684); assay: NVS_ADME_hCYP3A4: NovaScreen (NVS) CYP450-related Enzyme Activity (ADME) Assay for human CYP3A4 (AID 2283110; active means hit-call score of the fitted dose curve at least 0.9, where 1 is the maximum)
# Summary of the method: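 Recombinant CYP3A4 from insect cells, fluorescence enzyme read-out, 0.33 h after chemical addition. Acetonitrile = negative control/baseline. Primary HTS: 10 uM in duplicate; actives re-tested in concentration series.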
# [9] = biological target: human CYP2D6, CYP2D6 (gene 1565) (UniProt P10635); assay: NVS_ADME_hCYP2D6: NovaScreen (NVS) CYP450-related Enzyme Activity (ADME) Assay for human CYP2D6 (AID 2283107; active means hit-call score of the fitted dose curve at least 0.9, where 1 is the maximum)
# Summary of the method: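 Fluorescence intensity read 1 h post-dosing; insect-cell-expressed recombinant protein with fluorogenic substrate, no cells. Activity is scored as signal loss relative to acetonitrile baseline, first at a single 10 uM concentration in duplicate, then as concentration series for confirmed actives.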
# [10] = biological target: human CYP2C9, CYP2C9 (gene 1559) (UniProt P11712); assay: NVS_ADME_hCYP2C9: NovaScreen (NVS) CYP450-related Enzyme Activity (ADME) Assay for human CYP2C9 (AID 2283108; active means hit-call score of the fitted dose curve at least 0.9, where 1 is the maximum)
# Summary of the method: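 Recombinant human CYP2C9 expressed in SF9 cells, fluorogenic substrate, fluorescence read 0.75 h after dosing. Chemicals first run in duplicate at 10 uM, with actives followed in concentration series; loss of signal versus acetonitrile baseline.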
# Chain of E-selectin (Homo sapiens) (P16581 whole entry, looked up): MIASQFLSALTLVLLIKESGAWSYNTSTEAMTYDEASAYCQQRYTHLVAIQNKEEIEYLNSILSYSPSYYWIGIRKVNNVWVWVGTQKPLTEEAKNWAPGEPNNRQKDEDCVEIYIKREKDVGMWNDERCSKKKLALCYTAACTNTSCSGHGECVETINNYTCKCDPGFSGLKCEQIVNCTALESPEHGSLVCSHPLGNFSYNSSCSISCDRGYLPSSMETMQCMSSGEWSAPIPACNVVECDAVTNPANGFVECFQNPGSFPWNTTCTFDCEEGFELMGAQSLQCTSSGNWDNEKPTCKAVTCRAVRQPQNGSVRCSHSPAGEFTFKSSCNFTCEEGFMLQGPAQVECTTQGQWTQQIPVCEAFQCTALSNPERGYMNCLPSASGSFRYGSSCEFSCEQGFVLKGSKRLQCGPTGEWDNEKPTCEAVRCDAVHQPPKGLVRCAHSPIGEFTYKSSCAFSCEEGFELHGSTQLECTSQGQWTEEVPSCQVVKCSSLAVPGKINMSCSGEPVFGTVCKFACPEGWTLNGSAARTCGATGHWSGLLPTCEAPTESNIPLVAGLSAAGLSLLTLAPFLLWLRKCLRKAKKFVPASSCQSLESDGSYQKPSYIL
# Chain of human CYP2D6, CYP2D6 (gene 1565) (P10635 whole entry, looked up): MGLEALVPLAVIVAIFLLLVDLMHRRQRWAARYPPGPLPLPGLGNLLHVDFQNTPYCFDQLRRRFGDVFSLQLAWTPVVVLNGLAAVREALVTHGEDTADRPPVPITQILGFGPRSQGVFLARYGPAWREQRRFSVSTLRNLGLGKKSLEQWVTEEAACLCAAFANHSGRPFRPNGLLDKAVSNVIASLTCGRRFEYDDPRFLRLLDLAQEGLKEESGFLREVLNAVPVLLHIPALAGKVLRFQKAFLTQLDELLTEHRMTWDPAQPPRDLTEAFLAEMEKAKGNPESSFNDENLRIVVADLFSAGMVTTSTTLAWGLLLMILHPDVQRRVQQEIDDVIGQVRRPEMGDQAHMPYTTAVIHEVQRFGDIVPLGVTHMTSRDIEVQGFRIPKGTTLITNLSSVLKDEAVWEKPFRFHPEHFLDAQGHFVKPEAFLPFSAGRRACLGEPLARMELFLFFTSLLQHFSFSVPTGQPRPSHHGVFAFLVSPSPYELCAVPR
# Chain of Cytochrome P450 3A4 (Homo sapiens) (P08684 whole entry, looked up): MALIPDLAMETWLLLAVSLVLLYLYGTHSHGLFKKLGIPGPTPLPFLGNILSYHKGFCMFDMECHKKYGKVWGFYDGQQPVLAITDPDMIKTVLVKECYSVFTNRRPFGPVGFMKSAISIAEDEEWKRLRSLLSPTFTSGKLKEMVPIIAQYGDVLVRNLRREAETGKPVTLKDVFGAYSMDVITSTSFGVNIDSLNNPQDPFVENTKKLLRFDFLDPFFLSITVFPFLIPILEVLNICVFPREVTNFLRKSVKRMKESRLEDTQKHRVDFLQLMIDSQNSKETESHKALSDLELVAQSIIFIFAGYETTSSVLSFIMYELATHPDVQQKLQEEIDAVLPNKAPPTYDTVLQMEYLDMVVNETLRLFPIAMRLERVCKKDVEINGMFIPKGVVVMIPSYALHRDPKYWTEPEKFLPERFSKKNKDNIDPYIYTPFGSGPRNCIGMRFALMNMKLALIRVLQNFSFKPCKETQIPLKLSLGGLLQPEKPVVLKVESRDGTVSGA
# Chain of human CYP2C9, CYP2C9 (gene 1559) (P11712 whole entry, looked up): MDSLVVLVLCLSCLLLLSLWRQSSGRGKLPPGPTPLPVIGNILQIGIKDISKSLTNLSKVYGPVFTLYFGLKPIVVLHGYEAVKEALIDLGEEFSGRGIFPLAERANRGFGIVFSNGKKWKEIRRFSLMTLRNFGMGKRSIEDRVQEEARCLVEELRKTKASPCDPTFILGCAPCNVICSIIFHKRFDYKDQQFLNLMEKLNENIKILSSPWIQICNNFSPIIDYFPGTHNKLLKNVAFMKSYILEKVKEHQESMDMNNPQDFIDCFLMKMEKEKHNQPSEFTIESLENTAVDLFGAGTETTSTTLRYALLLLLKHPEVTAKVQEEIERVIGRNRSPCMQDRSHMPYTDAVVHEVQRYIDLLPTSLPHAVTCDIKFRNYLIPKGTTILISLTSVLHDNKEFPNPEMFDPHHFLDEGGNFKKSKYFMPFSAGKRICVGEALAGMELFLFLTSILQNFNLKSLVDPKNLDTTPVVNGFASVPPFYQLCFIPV
smiles,measurement,setting,value
C=C(C)C(=O)OCC(F)(F)C(F)(F)C(F)(F)F,outcome,[1],inactive
same,outcome,[2],inactive
same,outcome,[3],inactive
same,outcome,[4],inactive
same,outcome,[5],inactive
same,outcome,[6],inactive
CC(CCl)OP(=O)(OC(C)CCl)OC(C)CCl (stereo not given),outcome,[1],inactive
same,outcome,[2],inactive
same,outcome,[3],inactive
same,outcome,[4],inactive
same,outcome,[5],inactive
same,outcome,[6],inactive
O=S(=O)(OCC(F)F)C(F)(F)F,outcome,[1],inactive
same,outcome,[3],inactive
same,outcome,[4],inactive
same,outcome,[6],inactive
FC(F)(F)C(F)(F)C(F)(F)C(F)(F)C(F)(F)C(F)(F)CC1CO1 (stereo not given),outcome,[1],inactive
same,outcome,[2],inactive
same,outcome,[3],inactive
same,outcome,[4],inactive
same,outcome,[6],inactive
C=C(C)C(=O)OCCC(F)(F)C(F)(F)C(F)(F)C(F)(F)C(F)(C(F)(F)F)C(F)(F)F,outcome,[3],inactive
same,outcome,[4],inactive
same,outcome,[6],inactive
C=C(C)C(=O)OCC(F)(F)C(F)(F)C(F)(F)C(F)(F)C(F)(F)C(F)(F)C(F)(F)F,outcome,[2],inactive
same,outcome,[3],inactive
same,outcome,[7],inactive
same,outcome,[4],inactive
same,outcome,[5],inactive
same,outcome,[6],inactive
O[Si](c1ccccc1)(c1ccccc1)c1ccccc1,AC50,[3],31.1 µM (active)
same,AC50,[7],30.5 µM (active)
same,AC50,[4],20 µM (active)
same,AC50,[5],32.6 µM (active)
same,AC50,[6],26.8 µM (active)
CCc1ccc(C(c2ccc(CC)cc2)C(Cl)Cl)cc1,AC50,[2],26 µM (active)
same,AC50,[3],33.6 µM (active)
same,outcome,[4],inactive
same,AC50,[6],29.1 µM (active)
C=CC(=O)OCC(F)(F)C(F)(F)C(F)(F)C(F)(F)C(F)(F)C(F)(F)C(F)(F)F,outcome,[3],inactive
same,outcome,[4],inactive
same,outcome,[6],inactive
O=C(O)C(F)(F)C(F)(F)C(F)F,outcome,[2],inactive
same,outcome,[3],inactive
same,outcome,[4],inactive
same,outcome,[5],inactive
same,outcome,[6],inactive
CCN(CC)c1ccc2c(C)cc(=O)oc2c1,outcome,[2],inactive
same,outcome,[3],inactive
same,outcome,[7],inactive
same,outcome,[4],inactive
same,outcome,[5],inactive
same,outcome,[6],inactive
same,outcome,[8],inactive
CCCCC(CC)COP(=O)(O)OCC(CC)CCCC (stereo not given),outcome,[2],inactive
same,outcome,[3],inactive
same,outcome,[7],inactive
same,outcome,[4],inactive
same,outcome,[6],inactive
O=C(O)C(F)(F)C(F)(F)C(F)(F)C(F)(F)C(F)(F)C(F)(F)C(F)(F)C(F)(F)C(F)(F)C(F)F,outcome,[3],inactive
same,AC50,[4],41.6 µM (active) and 47.9 µM (active)
same,AC50,[6],47.3 µM (active) and 45.8 µM (active)
FC(F)(F)C(F)(F)C(F)(F)C(F)(F)C(F)(F)C(F)(F)C(F)(F)C(F)(F)CCS,outcome,[3],inactive
same,outcome,[7],inactive
same,outcome,[4],inactive
same,outcome,[5],inactive
same,outcome,[6],inactive
FC(F)(F)C(F)(F)C(F)(F)CI,outcome,[3],inactive
same,outcome,[4],inactive
same,outcome,[5],inactive
same,outcome,[6],inactive
CCO[Si](CCC(F)(F)C(F)(F)C(F)(F)C(F)(F)C(F)(F)C(F)(F)F)(OCC)OCC,outcome,[3],inactive
same,outcome,[7],inactive
same,outcome,[4],inactive
same,outcome,[6],inactive
FC(F)(F)C(F)(F)C(F)(F)C(F)(F)C(F)(F)C(F)(F)CCS,outcome,[3],inactive
same,outcome,[4],inactive
same,outcome,[5],inactive
same,outcome,[6],inactive
Nc1ccc([N+](=O)[O-])cc1O,outcome,[3],inactive
same,outcome,[7],inactive
same,outcome,[4],inactive
same,outcome,[6],inactive
same,AC50,[9],3.87 µM (active)
same,AC50,[10],3.74 µM (active)
FC(F)(Br)C(F)(F)C(F)(F)C(F)(F)C(F)(F)C(F)(F)Br,outcome,[3],inactive
same,outcome,[4],inactive
same,outcome,[5],inactive
same,outcome,[6],inactive
OCC(F)(F)C(F)(F)C(F)(F)F,outcome,[3],inactive
same,outcome,[7],inactive
same,outcome,[4],inactive
same,outcome,[6],inactive
Cc1ccc(S(=O)(=O)OCC(F)(F)C(F)(F)C(F)(F)C(F)(F)C(F)(F)C(F)F)cc1,outcome,[2],inactive
same,outcome,[3],inactive
same,outcome,[4],inactive
same,AC50,[6],44 µM (active) and 37.4 µM (active)
FC1CC(F)(F)C(F)(F)C1(F)F (stereo not given),outcome,[3],inactive
same,outcome,[7],inactive
same,outcome,[4],inactive
same,outcome,[5],inactive
same,outcome,[6],inactive
OCC(F)(F)C(F)(F)C(F)(F)C(F)(F)C(F)(F)C(F)(F)F,outcome,[3],inactive
same,outcome,[4],inactive
same,outcome,[6],inactive
CO[Si](OC)(c1ccccc1)c1ccccc1,outcome,[2],inactive
same,outcome,[3],inactive
same,AC50,[7],33.8 µM (active)
same,outcome,[4],inactive
same,AC50,[5],20 µM (active)
same,outcome,[6],inactive
C=CC(F)(F)C(F)(F)C(F)(F)C(F)(F)C(F)(F)C(F)(F)C(F)(F)C(F)(F)C=C,outcome,[3],inactive
same,outcome,[4],inactive
same,outcome,[5],inactive
same,outcome,[6],inactive
Oc1ccc(Nc2ccccc2)cc1,outcome,[3],inactive
same,AC50,[7],3.57 µM (active)
same,outcome,[4],inactive
same,outcome,[6],inactive
same,outcome,[9],inactive
same,AC50,[10],0.451 µM (active)
FC(F)(F)C(F)(F)C(F)(F)C(F)(F)C(F)(F)C(F)(F)C(F)(F)I,outcome,[2],inactive
same,outcome,[3],inactive
same,outcome,[4],inactive
same,outcome,[6],inactive
O=C(O)C(F)(F)C(F)(F)F,outcome,[2],inactive
same,outcome,[3],inactive
same,outcome,[7],inactive
same,outcome,[4],inactive
same,outcome,[6],inactive
O=C(Cl)C(F)(F)C(F)(F)C(F)(F)C(F)(F)C(F)(F)C(F)(F)C(F)(F)C(F)(F)F,outcome,[3],inactive
same,AC50,[4],42.7 µM (active)
same,outcome,[4],inactive
same,outcome,[5],inactive
same,AC50,[6],42.7 µM (active) and 42.8 µM (active) and 30 µM (active)
CCCCCCC(C)OC(=O)CCCCC(=O)OC(C)CCCCCC (stereo not given),outcome,[2],inactive
same,outcome,[3],inactive
same,outcome,[4],inactive
same,outcome,[5],inactive
same,outcome,[6],inactive
CS(C)(=O)=O,outcome,[2],inactive
same,outcome,[3],inactive
same,outcome,[4],inactive
same,outcome,[5],inactive
same,outcome,[6],inactive
OCC(F)(F)C(F)(F)C(F)(F)C(F)F,outcome,[3],inactive
same,outcome,[7],inactive
same,outcome,[4],inactive
same,outcome,[5],inactive
same,outcome,[6],inactive
CCCCCCCOC(=O)c1ccccc1C(=O)OCCCCCCC,outcome,[3],inactive
same,outcome,[4],inactive
same,outcome,[5],inactive
same,outcome,[6],inactive
O=C(O)C(F)(F)C(F)(F)C(F)(F)C(F)(F)C(F)(F)C(F)(F)C(F)(F)C(F)(F)Cl,outcome,[3],inactive
same,outcome,[7],inactive
same,AC50,[4],48.8 µM (active) and 50.1 µM (active)
same,AC50,[6],48.1 µM (active) and 45.1 µM (active)
FC(F)(F)C(F)(F)C(F)(F)N(C(F)(F)C(F)(F)C(F)(F)F)C(F)(F)C(F)(F)C(F)(F)F,outcome,[3],inactive
same,outcome,[4],inactive
same,outcome,[6],inactive
FC(F)(F)C(F)(F)C(F)(F)C(F)(F)C(F)(F)CCI,outcome,[3],inactive
same,outcome,[4],inactive
same,outcome,[6],inactive
O=P(O)(O)OCCC(F)(F)C(F)(F)C(F)(F)C(F)(F)C(F)(F)C(F)(F)F,outcome,[3],inactive
same,outcome,[7],inactive
same,outcome,[4],inactive
same,outcome,[6],inactive
O=C(O)C(F)(F)C(F)(F)C(F)(F)C(F)(F)C(F)(F)C(F)(F)C(F)(F)C(F)(F)C(F)(F)C(F)(F)C(F)(F)C(F)(F)C(F)(F)F,outcome,[3],inactive
same,outcome,[7],inactive
same,outcome,[4],inactive
same,outcome,[5],inactive
same,outcome,[6],inactive
O=S(=O)(O)C(F)(F)C(F)(F)C(F)(F)C(F)(F)C(F)(F)C(F)(F)C(F)(F)F,outcome,[2],inactive
same,outcome,[3],inactive
same,outcome,[4],inactive
same,outcome,[5],inactive
same,outcome,[6],inactive
CC(=O)Nc1ccc(N=Nc2cc(C)ccc2O)cc1,outcome,[2],inactive
same,outcome,[3],inactive
same,outcome,[7],inactive
same,outcome,[4],inactive
same,outcome,[6],inactive
same,AC50,[9],2.96 µM (active)
same,AC50,[8],5 µM (active)
